The structures appear in SMILES notation. Where “and” joins values, the source holds several entries; their conditions need not be identical. Equal entries are not always repeated. The campaign covered roughly 260,000 compounds. About 2,200 (0.85%) were called active.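 Rule for the calls: active = compounds whose cAMP rise, as percent of the full-agonist control response, exceeds 60; inactive = the rest.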 The entries come from a sample that favours actives as a whole. Where a structure was tested more than once in an assay, its records may differ in their call.

The target in this experiment is Prostaglandin E2 receptor EP2 subtype (Homo sapiens) (UniProt P43116). Nature of the experiment: EP2 receptor modulators, cAMP readout, primary screen, cell-based, HTRF cAMP, PGE2 stimulation (AID 940).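 Note: rat C6 glioma line stably carrying human EP2 under a CMV promoter; the protocol text gives 20 µM as final concentration; 100% = response of wells given 1 µM PGE2.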 Conditions: EP2-expressing cells, cAMP HTRF FRET, PGE2 co-stimulation; at 25 µM; stronger effect = higher value. On the technique in general: TR-FRET usually uses a lanthanide donor and a delayed reading to cut background.
Chain of Prostaglandin E2 receptor EP2 subtype (Homo sapiens) (P43116 whole entry, looked up): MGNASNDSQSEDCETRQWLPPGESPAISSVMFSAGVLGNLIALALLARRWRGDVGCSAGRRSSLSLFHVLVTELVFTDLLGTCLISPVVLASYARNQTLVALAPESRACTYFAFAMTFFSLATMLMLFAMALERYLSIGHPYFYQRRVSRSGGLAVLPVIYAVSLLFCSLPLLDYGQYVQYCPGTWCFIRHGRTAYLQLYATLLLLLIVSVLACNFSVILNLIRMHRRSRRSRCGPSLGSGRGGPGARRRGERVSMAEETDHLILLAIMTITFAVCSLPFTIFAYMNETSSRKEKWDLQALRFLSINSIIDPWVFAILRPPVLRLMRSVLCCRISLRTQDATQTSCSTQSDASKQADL
Consider `C[N+]1(C)CCOC(O)(c2ccc(-c3ccc(C4(O)C[N+](C)(C)CCO4)cc3)cc2)C1` (stereo not given), for which the induction is 27.6% (inactive) and 76.2% (active). Consider `C=CCc1cc(CN2C3CCC2CC(O)(c2nccn2C)C3)cc(OCC)c1O` (stereo not given), for which the induction is -31.8% (inactive). For `COc1ccccc1/C=C/CN1C2CCC1CC(O)(c1ccccc1F)C2` (stereo not given), the induction is -60.2% (inactive).

On to `Cc1cccc2cc(CN(Cc3ccco3)C3(c4nnnn4C4CCCC4)CCCCC3)c(=O)[nH]c12`, for which the induction was 24.8% (inactive). The value for `O=C1CCCN1C(=O)c1cc(Cl)cc(Cl)c1` was -0.43% (inactive); that for `O=C(CN1C2CCC1CC(O)(c1ccccn1)C2)N1c2ccccc2Sc2ccccc21` (stereo not given) was 8.29% (inactive). The value for `CC(c1ccccc1)(c1ccccc1)c1ccncc1` was 61.2% (active); that for `N#CC1=C(N)Oc2c(c(=O)oc3ccccc23)C1c1cc2c(cc1Cl)OCO2` (stereo not given) was 0.48% (inactive). Next, `OC12CCCCC1CN(Cc1ccnc3ccccc13)CC2` (stereo not given): -29.6% (inactive); `O=C(CN1C2CCC1CC(O)(c1ccco1)C2)NCc1ccccc1` (stereo not given): -18.4% (inactive).

The values above are taken from PubChem BioAssay AID940 (Emory University Molecular Libraries Screening Center, 2007).
